PubChem BioAssay (NCI)
About 83,000 compounds went through this panel and 20% of them were active in at least one assay; those are over-represented in the sample as a whole.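 Treatment: one concentration, 48 hours, 96-well format. Scoring: percent growth, with anything below 10 considered active.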 The source made the active and inactive calls.

The compounds below were run on UO-31 renal (assay: NCI-60 one-dose screen, 48 h (100 = growth as untreated, 0 = no growth, -100 = all killed)). Conditions: 10 µM unless noted.

SMILES	growth
COC(=O)c1cccc2c1N(C)c1c(cccc1C(=O)OC)CC2	101% (inactive)
COc1ccc(/C=C2\N=C(c3ccccc3)N(C(=O)c3ccccc3O)NC2=O)cc1	95.9% (inactive)
c1cc2[nH]ncc2cc1-c1nc2ccc3[nH]ncc3c2c2c1CCC2	38% (inactive)
O=C(Oc1ccccc1[N+](=O)[O-])C1CCCN1C(=O)OCc1ccccc1 (stereo not drawn)	90.1% (inactive)
COc1ccc(CCNC2=CC(=O)CCC2)cc1OC	81.2% (inactive)
O=C(Nc1ccncc1)C(=O)c1cn(S(=O)(=O)c2ccc(Cl)cc2)c2ccccc12	42.1% (inactive)
O=C(Nc1cccc(-n2cc(-c3ccncc3)c(-c3ccc(Cl)c(O)c3)n2)c1)Nc1ccc(Cl)c(Cl)c1	21% (inactive)
O=C(Nc1ccncc1)C(=O)c1cn(S(=O)(=O)c2ccccc2F)c2ccccc12	52.9% (inactive)
O=C(c1ccccc1)C1OC1c1ccc([N+](=O)[O-])cc1 (stereo not drawn)	136% (inactive)
Cc1ccc(Cc2c(C=O)nc(N)[nH]c2=O)c2ccccc12	81.2% (inactive)
CCN(CC)CCOC(=O)C(c1ccccc1)(c1ccccc1)C(C)C	51.7% (inactive)
COc1ccc(C(=O)N2NC(=O)/C(=C/c3cn(-c4ccccc4)nc3-c3ccccc3)N=C2c2ccccc2)cc1	93.7% (inactive)
CC(C)(C)OC(=O)NC(CSCc1ccccc1)C(=O)ON1C(=O)CCC1=O (stereo not drawn)	90.8% (inactive)
COc1ccc(C2=C(c3cc(OC)c(OC)c(OC)c3)C(=O)CC2)cc1	46.2% (inactive)
COc1ccc(C(=O)N2NC(=O)/C(=C/c3ccccc3F)N=C2c2ccccc2)cc1	89.8% (inactive)
C/C(=C\c1ccc(OCC(=O)O)c(Cl)c1Cl)[N+](=O)[O-]	111% (inactive)
COc1ccc(-c2cc3c(OC)c(OC)c(OC)cc3oc2=O)cc1	77.9% (inactive)
COc1ccc(Nc2ncccc2C(=O)NCc2cn(Cc3cccc(Oc4ccccc4)c3)nn2)c(OC)c1	48% (inactive)
CC(=O)Nc1scc[n+]1Cc1ccccc1	91.1% (inactive)
COc1cc2c(c(OC)c1OC)-c1ccc(N)c(=O)cc1[C@@H](NC(C)=O)CC2	40% (inactive)

SMILES	growth
O=C([O][Sn]([O]C(=O)c1ccccn1)([c]1ccccc1)[c]1ccccc1)c1ccccn1	82.4% (inactive)
COC(OC)c1ccccc1	85.4% (inactive)
Fc1ccc(Nc2nc(NCCNc3ccnc4cc(Cl)ccc34)nc(N3CCOCC3)n2)cc1	45.2% (inactive)
COc1ccc(-c2nc3sc(-c4cc(OC)c(OC)c(OC)c4)nn3c2/C=C2/C(=O)Nc3ccc(F)cc32)cc1	-33.4% (active)
Cc1ccc(S(=O)(=O)n2cc(C(=O)C(=O)Nc3ccncc3)c3ccccc32)cc1	43.1% (inactive)
COc1ccc(Nc2ncccc2C(=O)NCc2cn(Cc3cccc(Oc4ccccc4)c3)nn2)cc1	40.9% (inactive)
CC1=C(C#N)C(=O)NC(C)C1 (stereo not drawn)	94.9% (inactive)
Cc1cc(C2=NNC(=O)Cc3cc4c(cc32)OCCO4)cc(C)c1N	40% (inactive)
CCOC(=O)C1=C(C)NC(C)=C(C(=O)OCC)C1(C)C	100% (inactive)
O=C(Nc1ccncc1)C(=O)c1cn(S(=O)(=O)c2ccc(Br)cc2)c2ccccc12	52.7% (inactive)
CC1CCC(C)N(C)C1 (stereo not drawn)	84.6% (inactive)
CCC(C)/C(=C\C#N)NCCCN/C(=C/C#N)C(C)CC (stereo not drawn)	82.4% (inactive)
CC1(c2ccc(Cl)cc2)OC(=O)CC(=O)O1	90.3% (inactive)
CCN(CC)CCOc1ccc(Cl)c(C)c1	86.5% (inactive)
Nc1cccc(Cl)c1N	71.2% (inactive)
O=[N+]([O-])c1cc(Cl)c2[nH]c3c(Cl)cc([N+](=O)[O-])cc3c2c1	-13.9% (active)
CSc1nc2c(c(=O)[nH]1)C(c1ccc(C)cc1)C=C(C(=O)O)N2 (stereo not drawn)	88.1% (inactive)
COc1cc(/C=C/C(=O)/C=C/c2cc(OC)c3c(c2)OCO3)cc2c1OCO2	88.1% (inactive)
Oc1ccccc1/C=N/NC(=S)NC1CC2C=CC1C2 (stereo not drawn)	49.8% (inactive)

Each compound was assayed on TK-10 renal in the same assay as above. Conditions: 10 µM unless noted.

SMILES	growth
COC(=O)c1cccc2c1N(C)c1c(cccc1C(=O)OC)CC2	121% (inactive)
COc1ccc(/C=C2\N=C(c3ccccc3)N(C(=O)c3ccccc3O)NC2=O)cc1	97.7% (inactive)
O=C(Oc1ccccc1[N+](=O)[O-])C1CCCN1C(=O)OCc1ccccc1 (stereo not drawn)	112% (inactive)
COc1ccc(CCNC2=CC(=O)CCC2)cc1OC	115% (inactive)
O=C(Nc1ccncc1)C(=O)c1cn(S(=O)(=O)c2ccc(Cl)cc2)c2ccccc12	81.9% (inactive)
O=C(Nc1ccncc1)C(=O)c1cn(S(=O)(=O)c2ccccc2F)c2ccccc12	101% (inactive)
O=C(c1ccccc1)C1OC1c1ccc([N+](=O)[O-])cc1 (stereo not drawn)	50% (inactive)
Cc1ccc(Cc2c(C=O)nc(N)[nH]c2=O)c2ccccc12	112% (inactive)
CCN(CC)CCOC(=O)C(c1ccccc1)(c1ccccc1)C(C)C	91.6% (inactive)
COc1ccc(C(=O)N2NC(=O)/C(=C/c3cn(-c4ccccc4)nc3-c3ccccc3)N=C2c2ccccc2)cc1	103% (inactive)
CC(C)(C)OC(=O)NC(CSCc1ccccc1)C(=O)ON1C(=O)CCC1=O (stereo not drawn)	119% (inactive)
COc1ccc(C2=C(c3cc(OC)c(OC)c(OC)c3)C(=O)CC2)cc1	60.6% (inactive)
COc1ccc(C(=O)N2NC(=O)/C(=C/c3ccccc3F)N=C2c2ccccc2)cc1	108% (inactive)
C/C(=C\c1ccc(OCC(=O)O)c(Cl)c1Cl)[N+](=O)[O-]	113% (inactive)
COc1ccc(-c2cc3c(OC)c(OC)c(OC)cc3oc2=O)cc1	85% (inactive)
COc1ccc(Nc2ncccc2C(=O)NCc2cn(Cc3cccc(Oc4ccccc4)c3)nn2)c(OC)c1	64.5% (inactive)
CC(=O)Nc1scc[n+]1Cc1ccccc1	113% (inactive)

SMILES	growth
COc1cc2c(c(OC)c1OC)-c1ccc(N)c(=O)cc1[C@@H](NC(C)=O)CC2	33.4% (inactive)
O=C([O][Sn]([O]C(=O)c1ccccn1)([c]1ccccc1)[c]1ccccc1)c1ccccn1	30.1% (inactive)
COC(OC)c1ccccc1	117% (inactive)
Cc1ccc(S(=O)(=O)n2cc(C(=O)C(=O)Nc3ccncc3)c3ccccc32)cc1	87.9% (inactive)
COc1ccc(Nc2ncccc2C(=O)NCc2cn(Cc3cccc(Oc4ccccc4)c3)nn2)cc1	76.3% (inactive)
CC1=C(C#N)C(=O)NC(C)C1 (stereo not drawn)	106% (inactive)
Cc1cc(C2=NNC(=O)Cc3cc4c(cc32)OCCO4)cc(C)c1N	60.6% (inactive)
CCOC(=O)C1=C(C)NC(C)=C(C(=O)OCC)C1(C)C	109% (inactive)
O=C(Nc1ccncc1)C(=O)c1cn(S(=O)(=O)c2ccc(Br)cc2)c2ccccc12	98.2% (inactive)
CC1CCC(C)N(C)C1 (stereo not drawn)	102% (inactive)
CCC(C)/C(=C\C#N)NCCCN/C(=C/C#N)C(C)CC (stereo not drawn)	119% (inactive)
CC1(c2ccc(Cl)cc2)OC(=O)CC(=O)O1	121% (inactive)
CCN(CC)CCOc1ccc(Cl)c(C)c1	116% (inactive)
Nc1cccc(Cl)c1N	93% (inactive)
O=[N+]([O-])c1cc(Cl)c2[nH]c3c(Cl)cc([N+](=O)[O-])cc3c2c1	-23.1% (active)
COc1cc(/C=C/C(=O)/C=C/c2cc(OC)c3c(c2)OCO3)cc2c1OCO2	136% (inactive)
Oc1ccccc1/C=N/NC(=S)NC1CC2C=CC1C2 (stereo not drawn)	103% (inactive)
